# Measurements published in publication PMC7862700, “An all-to-all approach to the identification of sequence-specific readers for epigenetic DNA modifications on cytosine”.
# Assays:
# Assay in all cases: DAPPL (digital affinity profiling via proximity ligation, sequencing); 10 mM Tris-HCl pH 7.5, 50 mM NaCl, 1 mM DTT, 4% glycerol, room temperature, 30 min; GST-TFs on glutathione beads, 16-mer random dsDNA library, 0.1% formaldehyde crosslink after washing; high values mean tight binding
# Details in all cases: protein: recombinant; tags: N-terminal GST; dsDNA, one strand shown
# ELK1 = biological target: T1, ELK1 (Homo sapiens, UniProt P19419 1-428)
# T1 sequence: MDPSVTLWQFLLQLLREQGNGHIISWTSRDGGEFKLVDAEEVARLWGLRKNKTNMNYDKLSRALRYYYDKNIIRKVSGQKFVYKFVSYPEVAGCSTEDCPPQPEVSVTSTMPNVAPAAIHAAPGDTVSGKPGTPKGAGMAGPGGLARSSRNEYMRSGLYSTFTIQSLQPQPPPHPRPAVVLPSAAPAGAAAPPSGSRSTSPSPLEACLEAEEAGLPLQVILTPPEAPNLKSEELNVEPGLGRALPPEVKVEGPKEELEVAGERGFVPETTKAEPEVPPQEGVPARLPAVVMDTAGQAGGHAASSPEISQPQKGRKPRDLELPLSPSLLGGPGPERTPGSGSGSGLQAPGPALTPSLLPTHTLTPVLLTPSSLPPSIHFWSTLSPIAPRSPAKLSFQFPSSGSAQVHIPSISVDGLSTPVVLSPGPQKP
# Method in brief: (§1)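 GST fusions of human transcription factors were expressed in yeast and captured with glutathione beads. Once given DNA barcodes and pooled alongside a tag-only sample, they were incubated for 30 min at room temperature with 200 nmole of a random double-stranded 16-mer DNA library in Tris/NaCl/DTT/glycerol buffer, then washed, crosslinked (0.1% formaldehyde), proximity-ligated, PCR-amplified and sequenced on an Illumina NextSeq500. The binding signal of each hexamer is its read frequency for a factor divided by its frequency for the tag-only sample.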
# GABPA = biological target: T2, GABPA (Homo sapiens, UniProt Q06546 1-454)
# T2 sequence: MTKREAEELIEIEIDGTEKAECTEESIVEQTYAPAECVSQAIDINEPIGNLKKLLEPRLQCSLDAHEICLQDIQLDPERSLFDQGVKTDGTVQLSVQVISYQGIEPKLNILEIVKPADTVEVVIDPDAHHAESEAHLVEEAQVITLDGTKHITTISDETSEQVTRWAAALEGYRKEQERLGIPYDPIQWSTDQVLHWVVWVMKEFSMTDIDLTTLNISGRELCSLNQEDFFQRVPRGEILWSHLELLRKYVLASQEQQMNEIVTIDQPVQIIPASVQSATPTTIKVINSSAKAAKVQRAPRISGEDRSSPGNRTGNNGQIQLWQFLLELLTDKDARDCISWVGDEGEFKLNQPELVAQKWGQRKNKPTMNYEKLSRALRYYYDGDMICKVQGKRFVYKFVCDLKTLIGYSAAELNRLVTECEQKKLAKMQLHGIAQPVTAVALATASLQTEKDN
# Method in brief: as §1
# ERG = biological target: T3, ERG (Homo sapiens, UniProt P11308 1-479)
# T3 sequence: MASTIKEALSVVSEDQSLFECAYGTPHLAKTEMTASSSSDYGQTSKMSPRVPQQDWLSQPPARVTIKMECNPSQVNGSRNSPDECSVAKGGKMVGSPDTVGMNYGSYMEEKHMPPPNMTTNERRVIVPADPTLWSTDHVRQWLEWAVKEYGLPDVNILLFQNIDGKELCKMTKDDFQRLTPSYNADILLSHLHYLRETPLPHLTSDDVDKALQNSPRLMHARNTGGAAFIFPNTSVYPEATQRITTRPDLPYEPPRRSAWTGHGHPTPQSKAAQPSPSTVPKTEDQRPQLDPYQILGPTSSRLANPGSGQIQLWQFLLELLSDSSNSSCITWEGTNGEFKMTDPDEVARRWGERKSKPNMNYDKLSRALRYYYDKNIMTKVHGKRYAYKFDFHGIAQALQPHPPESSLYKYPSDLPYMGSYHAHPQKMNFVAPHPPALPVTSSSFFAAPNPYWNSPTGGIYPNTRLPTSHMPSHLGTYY
# Method in brief: as §1
# ELF1 = ELF1 (Homo sapiens, UniProt P32519 1-619)
# Method in brief: as §1
# EHF = biological target: T4, EHF (Homo sapiens, UniProt Q9NZC4 1-300)
# T4 sequence: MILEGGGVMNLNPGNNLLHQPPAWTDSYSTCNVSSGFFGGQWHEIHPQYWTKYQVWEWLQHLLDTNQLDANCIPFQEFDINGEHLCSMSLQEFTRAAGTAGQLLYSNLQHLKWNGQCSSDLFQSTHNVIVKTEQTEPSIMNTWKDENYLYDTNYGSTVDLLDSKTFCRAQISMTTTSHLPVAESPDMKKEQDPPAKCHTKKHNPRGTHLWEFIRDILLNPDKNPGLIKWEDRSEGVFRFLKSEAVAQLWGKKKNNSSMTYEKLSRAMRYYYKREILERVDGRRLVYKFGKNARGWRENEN
# Method in brief: as §1
# SPIB = SPIB (Homo sapiens, UniProt Q01892 1-262)
# Method in brief: as §1
# ELK3 = biological target: T5, ELK3 (Homo sapiens, UniProt P41970 1-407)
# T5 sequence: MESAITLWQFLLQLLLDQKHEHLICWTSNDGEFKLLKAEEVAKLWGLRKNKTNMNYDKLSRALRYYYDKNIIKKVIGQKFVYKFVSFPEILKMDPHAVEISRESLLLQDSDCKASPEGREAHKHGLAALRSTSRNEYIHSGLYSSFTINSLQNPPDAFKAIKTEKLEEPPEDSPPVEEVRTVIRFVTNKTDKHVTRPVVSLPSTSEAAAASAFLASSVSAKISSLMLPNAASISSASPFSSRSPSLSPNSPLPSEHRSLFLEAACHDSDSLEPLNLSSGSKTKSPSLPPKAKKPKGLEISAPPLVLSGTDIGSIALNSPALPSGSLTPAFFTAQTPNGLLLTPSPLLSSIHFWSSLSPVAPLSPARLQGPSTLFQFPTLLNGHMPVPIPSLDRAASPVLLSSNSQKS
# Method in brief: as §1
# FEV = biological target: T6, FEV (Homo sapiens, UniProt Q99581 1-238)
# T6 sequence: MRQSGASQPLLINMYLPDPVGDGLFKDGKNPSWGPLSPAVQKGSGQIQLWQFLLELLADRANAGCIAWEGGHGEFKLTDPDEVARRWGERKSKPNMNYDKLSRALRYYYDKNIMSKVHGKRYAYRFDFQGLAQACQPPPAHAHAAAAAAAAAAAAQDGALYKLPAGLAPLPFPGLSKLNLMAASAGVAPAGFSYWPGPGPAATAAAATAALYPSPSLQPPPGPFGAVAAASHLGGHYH
# Method in brief: as §1
# ETV5 = ETV5 (Homo sapiens, UniProt P41161 1-510)
# Method in brief: as §1
# ELF4 = ELF4 (Homo sapiens, UniProt Q99607 1-663)
# Method in brief: as §1
# ELK4 = biological target: T7, ELK4 (Homo sapiens, UniProt P28324-2 1-405)
# T7 sequence: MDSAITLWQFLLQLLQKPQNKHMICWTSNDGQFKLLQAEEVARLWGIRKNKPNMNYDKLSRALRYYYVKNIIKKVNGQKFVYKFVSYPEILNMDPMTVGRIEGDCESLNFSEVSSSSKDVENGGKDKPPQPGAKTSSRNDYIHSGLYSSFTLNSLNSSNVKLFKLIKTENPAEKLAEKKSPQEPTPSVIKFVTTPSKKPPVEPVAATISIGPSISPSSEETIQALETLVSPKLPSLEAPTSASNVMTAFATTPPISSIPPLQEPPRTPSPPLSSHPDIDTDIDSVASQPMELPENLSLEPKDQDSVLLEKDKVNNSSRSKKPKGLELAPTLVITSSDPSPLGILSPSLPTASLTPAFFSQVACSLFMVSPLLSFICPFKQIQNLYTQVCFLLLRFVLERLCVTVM
# Method in brief: as §1
# ELF3 = biological target: T8, ELF3 (Homo sapiens, UniProt P78545 1-371)
# T8 sequence: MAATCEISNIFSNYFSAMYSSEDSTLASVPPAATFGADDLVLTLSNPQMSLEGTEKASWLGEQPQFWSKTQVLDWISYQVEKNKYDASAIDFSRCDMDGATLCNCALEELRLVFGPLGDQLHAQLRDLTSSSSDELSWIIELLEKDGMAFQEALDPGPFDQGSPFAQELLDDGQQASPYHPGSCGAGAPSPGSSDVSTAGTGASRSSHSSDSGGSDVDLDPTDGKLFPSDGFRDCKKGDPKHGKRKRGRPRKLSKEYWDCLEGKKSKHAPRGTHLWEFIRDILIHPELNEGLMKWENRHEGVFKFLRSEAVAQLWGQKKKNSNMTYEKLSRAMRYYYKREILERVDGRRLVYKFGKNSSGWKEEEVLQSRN
# Method in brief: as §1
# ETV1 = ETV1 (Homo sapiens, UniProt P50549 1-477)
# Method in brief: as §1
# ETV3L = biological target: T9, ETV3L (Homo sapiens, UniProt Q6ZN32 1-361)
# T9 sequence: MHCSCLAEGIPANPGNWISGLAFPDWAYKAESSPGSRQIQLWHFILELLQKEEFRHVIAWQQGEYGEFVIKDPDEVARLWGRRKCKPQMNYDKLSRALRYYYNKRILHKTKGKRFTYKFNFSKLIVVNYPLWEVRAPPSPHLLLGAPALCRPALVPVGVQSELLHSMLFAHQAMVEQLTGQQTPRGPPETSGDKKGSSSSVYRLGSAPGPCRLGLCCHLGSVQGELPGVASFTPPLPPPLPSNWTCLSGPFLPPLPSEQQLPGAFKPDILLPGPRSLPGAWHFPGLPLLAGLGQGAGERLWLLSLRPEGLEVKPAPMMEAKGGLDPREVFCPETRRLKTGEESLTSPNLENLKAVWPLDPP
# Method in brief: as §1
# ETS2 = biological target: T10, ETS2 (Homo sapiens, UniProt P15036 1-469)
# T10 sequence: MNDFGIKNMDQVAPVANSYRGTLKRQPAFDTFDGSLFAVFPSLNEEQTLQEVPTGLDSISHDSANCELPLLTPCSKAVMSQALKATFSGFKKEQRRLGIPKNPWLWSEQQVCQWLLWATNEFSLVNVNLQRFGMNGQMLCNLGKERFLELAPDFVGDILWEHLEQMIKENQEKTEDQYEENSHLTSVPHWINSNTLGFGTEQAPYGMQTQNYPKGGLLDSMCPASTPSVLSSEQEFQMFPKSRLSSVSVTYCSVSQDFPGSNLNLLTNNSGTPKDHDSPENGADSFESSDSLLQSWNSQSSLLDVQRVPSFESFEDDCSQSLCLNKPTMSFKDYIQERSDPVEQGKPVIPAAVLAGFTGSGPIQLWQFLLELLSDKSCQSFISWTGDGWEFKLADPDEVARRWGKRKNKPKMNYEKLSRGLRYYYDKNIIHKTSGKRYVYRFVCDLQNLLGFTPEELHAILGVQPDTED
# Method in brief: as §1
# SPDEF = biological target: T11, SPDEF (Homo sapiens, UniProt O95238 1-335)
# T11 sequence: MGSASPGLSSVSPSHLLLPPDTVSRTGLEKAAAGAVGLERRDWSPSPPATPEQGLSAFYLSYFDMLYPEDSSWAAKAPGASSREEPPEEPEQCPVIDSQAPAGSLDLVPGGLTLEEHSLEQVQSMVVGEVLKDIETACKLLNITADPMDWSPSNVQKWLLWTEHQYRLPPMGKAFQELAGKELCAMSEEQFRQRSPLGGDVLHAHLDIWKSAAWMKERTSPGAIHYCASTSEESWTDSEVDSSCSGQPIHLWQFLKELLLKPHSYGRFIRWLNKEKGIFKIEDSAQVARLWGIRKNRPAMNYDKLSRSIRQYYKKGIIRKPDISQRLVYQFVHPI
# Method in brief: as §1
# ETV7 = biological target: T12, ETV7 (Homo sapiens, UniProt Q9Y603 1-341)
# T12 sequence: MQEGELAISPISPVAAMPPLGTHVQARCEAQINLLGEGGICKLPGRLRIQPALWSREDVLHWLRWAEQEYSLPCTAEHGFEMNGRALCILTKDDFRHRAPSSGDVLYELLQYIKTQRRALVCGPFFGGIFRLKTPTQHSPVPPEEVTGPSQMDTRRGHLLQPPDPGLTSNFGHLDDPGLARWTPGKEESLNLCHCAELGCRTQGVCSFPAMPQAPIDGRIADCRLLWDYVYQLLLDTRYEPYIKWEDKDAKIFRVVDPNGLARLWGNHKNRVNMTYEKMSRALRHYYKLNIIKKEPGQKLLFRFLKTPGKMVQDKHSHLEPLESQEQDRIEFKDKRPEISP
# Method in brief: as §1
# ETV3 = biological target: T13, ETV3 (Homo sapiens, UniProt P41162-2 1-143)
# T13 sequence: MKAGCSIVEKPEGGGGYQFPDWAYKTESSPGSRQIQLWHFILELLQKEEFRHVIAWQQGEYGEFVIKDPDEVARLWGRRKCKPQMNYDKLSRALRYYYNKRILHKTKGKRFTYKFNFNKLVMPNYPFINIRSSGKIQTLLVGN
# Method in brief: as §1
# ETV6 = ETV6 (Homo sapiens, UniProt P41212 1-452)
# Method in brief: as §1
# Chain of ETV6 (P41212 whole entry): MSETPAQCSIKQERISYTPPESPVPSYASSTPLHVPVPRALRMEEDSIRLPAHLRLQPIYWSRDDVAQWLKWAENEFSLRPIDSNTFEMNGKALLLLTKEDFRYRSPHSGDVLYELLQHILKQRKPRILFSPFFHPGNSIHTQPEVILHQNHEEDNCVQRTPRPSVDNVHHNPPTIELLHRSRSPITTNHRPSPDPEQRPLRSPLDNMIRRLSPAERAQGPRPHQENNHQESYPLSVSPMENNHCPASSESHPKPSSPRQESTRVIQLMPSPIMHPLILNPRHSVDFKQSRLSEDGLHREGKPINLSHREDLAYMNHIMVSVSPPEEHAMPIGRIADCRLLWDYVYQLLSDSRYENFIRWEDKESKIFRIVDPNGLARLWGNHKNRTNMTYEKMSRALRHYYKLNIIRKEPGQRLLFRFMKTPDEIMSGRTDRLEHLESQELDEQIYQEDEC
# Chain of ELF1 (P32519 whole entry): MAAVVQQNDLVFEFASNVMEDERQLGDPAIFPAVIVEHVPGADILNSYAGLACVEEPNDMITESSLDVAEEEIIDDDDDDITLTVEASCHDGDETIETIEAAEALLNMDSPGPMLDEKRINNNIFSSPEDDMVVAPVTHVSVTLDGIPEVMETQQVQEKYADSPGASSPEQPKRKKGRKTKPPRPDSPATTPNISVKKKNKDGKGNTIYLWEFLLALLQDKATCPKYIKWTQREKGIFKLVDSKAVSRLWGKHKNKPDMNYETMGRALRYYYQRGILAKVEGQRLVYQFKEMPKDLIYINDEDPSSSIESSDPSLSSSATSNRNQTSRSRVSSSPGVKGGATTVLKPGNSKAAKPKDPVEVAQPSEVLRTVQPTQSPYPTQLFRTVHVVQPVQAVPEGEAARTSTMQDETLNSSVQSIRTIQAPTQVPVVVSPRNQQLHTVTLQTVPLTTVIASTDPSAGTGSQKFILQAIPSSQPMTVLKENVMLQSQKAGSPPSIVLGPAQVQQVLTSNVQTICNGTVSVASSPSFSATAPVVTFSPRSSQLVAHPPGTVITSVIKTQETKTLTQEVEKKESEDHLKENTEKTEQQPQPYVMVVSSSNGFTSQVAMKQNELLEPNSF
# Chain of ETV1 (P50549 whole entry): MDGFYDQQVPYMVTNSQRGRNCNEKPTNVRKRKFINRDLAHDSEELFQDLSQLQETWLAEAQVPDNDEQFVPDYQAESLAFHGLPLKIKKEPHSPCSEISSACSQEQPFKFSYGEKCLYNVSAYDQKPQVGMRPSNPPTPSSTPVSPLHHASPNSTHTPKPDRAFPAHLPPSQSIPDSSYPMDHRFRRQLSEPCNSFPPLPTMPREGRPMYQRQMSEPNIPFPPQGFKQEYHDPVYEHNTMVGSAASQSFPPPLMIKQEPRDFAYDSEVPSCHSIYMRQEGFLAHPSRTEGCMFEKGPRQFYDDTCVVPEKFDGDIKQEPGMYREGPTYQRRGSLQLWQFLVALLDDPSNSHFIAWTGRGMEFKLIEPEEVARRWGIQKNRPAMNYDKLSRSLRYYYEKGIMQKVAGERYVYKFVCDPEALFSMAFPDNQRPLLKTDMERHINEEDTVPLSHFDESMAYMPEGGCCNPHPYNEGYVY
# Chain of ETV5 (P41161 whole entry): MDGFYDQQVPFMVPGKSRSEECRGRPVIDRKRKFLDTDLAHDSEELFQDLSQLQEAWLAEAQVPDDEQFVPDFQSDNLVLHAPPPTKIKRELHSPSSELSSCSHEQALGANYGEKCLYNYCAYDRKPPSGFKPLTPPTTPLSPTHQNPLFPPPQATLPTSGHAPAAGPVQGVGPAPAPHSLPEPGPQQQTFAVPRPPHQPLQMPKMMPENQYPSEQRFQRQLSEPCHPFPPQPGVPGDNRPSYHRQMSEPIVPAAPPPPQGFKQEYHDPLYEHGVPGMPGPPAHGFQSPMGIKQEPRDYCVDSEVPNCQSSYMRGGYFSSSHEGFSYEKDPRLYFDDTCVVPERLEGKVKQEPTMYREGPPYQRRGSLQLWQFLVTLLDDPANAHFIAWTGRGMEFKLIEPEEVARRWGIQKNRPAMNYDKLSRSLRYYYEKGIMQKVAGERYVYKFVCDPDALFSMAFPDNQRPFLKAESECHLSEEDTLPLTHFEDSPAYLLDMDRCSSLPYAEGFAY
# Chain of ELF4 (Q99607 whole entry): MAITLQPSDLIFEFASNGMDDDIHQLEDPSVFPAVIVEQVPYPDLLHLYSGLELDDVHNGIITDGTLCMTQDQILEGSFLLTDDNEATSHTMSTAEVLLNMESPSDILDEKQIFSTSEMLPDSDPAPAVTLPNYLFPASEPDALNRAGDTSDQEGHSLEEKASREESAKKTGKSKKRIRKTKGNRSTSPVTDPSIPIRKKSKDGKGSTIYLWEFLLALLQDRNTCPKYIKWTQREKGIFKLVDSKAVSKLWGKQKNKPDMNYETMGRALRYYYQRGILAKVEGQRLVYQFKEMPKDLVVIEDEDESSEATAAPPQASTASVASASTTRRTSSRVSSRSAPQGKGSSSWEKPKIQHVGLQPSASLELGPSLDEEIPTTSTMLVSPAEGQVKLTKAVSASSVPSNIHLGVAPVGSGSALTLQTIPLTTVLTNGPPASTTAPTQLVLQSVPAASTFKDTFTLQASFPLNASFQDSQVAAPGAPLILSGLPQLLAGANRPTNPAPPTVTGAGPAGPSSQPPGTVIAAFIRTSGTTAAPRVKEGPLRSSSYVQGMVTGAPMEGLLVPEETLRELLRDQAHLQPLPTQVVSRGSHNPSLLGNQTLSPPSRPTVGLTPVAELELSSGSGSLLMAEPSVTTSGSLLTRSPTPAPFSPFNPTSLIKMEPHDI
# Chain of SPIB (Q01892 whole entry): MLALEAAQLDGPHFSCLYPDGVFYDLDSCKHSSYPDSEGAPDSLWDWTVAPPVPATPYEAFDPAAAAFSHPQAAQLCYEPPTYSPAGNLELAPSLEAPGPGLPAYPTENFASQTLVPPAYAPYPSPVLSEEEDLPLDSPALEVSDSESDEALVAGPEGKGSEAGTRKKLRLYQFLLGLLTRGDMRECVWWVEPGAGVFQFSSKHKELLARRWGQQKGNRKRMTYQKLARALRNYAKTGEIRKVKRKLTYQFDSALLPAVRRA
sequence,measurement,setting,value
ACCGGC,binding signal,ELK1,"1.08 fold enrichment (6-mer frequency, TF over GST control)"
same,binding signal,GABPA,"1.12 fold enrichment (6-mer frequency, TF over GST control)"
same,binding signal,ERG,"1.13 fold enrichment (6-mer frequency, TF over GST control)"
same,binding signal,ELF1,"1.19 fold enrichment (6-mer frequency, TF over GST control)"
same,binding signal,EHF,"1.12 fold enrichment (6-mer frequency, TF over GST control)"
same,binding signal,SPIB,"1.3 fold enrichment (6-mer frequency, TF over GST control)"
same,binding signal,ELK3,"1.11 fold enrichment (6-mer frequency, TF over GST control)"
same,binding signal,FEV,"1.14 fold enrichment (6-mer frequency, TF over GST control)"
same,binding signal,ETV5,"1.1 fold enrichment (6-mer frequency, TF over GST control)"
same,binding signal,ELF4,"1.03 fold enrichment (6-mer frequency, TF over GST control)"
same,binding signal,ELK4,"1.1 fold enrichment (6-mer frequency, TF over GST control)"
same,binding signal,ELF3,"1.21 fold enrichment (6-mer frequency, TF over GST control)"
same,binding signal,ETV1,"1.23 fold enrichment (6-mer frequency, TF over GST control)"
same,binding signal,ETV3L,"1.21 fold enrichment (6-mer frequency, TF over GST control)"
same,binding signal,ETS2,"1.17 fold enrichment (6-mer frequency, TF over GST control)"
same,binding signal,SPDEF,"1.05 fold enrichment (6-mer frequency, TF over GST control)"
same,binding signal,ETV7,"1.06 fold enrichment (6-mer frequency, TF over GST control)"
same,binding signal,ETV3,"1.15 fold enrichment (6-mer frequency, TF over GST control)"
same,binding signal,ETV6,"1.31 fold enrichment (6-mer frequency, TF over GST control)"
